Laboratory results reported in PubChem BioAssay AID651718 (The Scripps Research Institute Molecular Screening Center, 2012).
Screen size: about 360,000 compounds; about 2,700 (0.75%) were called active. This excerpt belongs to a sample that is enriched for actives. A number with no mark means an inactive call. No stated cut-off is given here; in the data, active means inhibition above about 4.5%; inactive means the rest.

What follows are molecules tested on Methionine sulfoxide reductase A (Bos taurus) (assay: inhibition of methionine sulfoxide reductase A – biochemical, absorbance, bovine, HTS, primary screen (AID 651718;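 further: 0% = vehicle wells with enzyme and 100% = reference inhibitor wells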)). Settings: purified bovine MsrA, absorbance read-out; at 15.5 µM; hits give high values.
Molecule `CCCCCCCCN1C(=O)[C@@H](CC(=O)NCCCC)C[C@@]2(C(=O)OC)C1=C[C@H](C(C)(C)C)O[C@@H]2C` has an inhibition of 0.08%.
In the case of `Cc1ccc(C(=O)N/N=C/c2sc(=O)n(Cc3cccc(C(=O)O)c3)c2Cl)cc1`, the inhibition is reported as 6.02% (active).
`Cc1cccc(N2CCN(c3ccc(C(N)=O)cc3[N+](=O)[O-])CC2)c1C` showed an inhibition of -0.25%.
`Cc1cc(C)nc(NC2=NCC(=O)N2c2ccc(Cl)cc2)n1` gave an inhibition of 3.92%.
`COC(=O)c1cc2c(c3c4cc(F)ccc4n(S(=O)(=O)c4ccccc4)c13)C(=O)N(Cc1ccccc1OC)C2` was tested, and the inhibition was 1.35%.
In the case of `C/C(=N\Nc1ccccc1)c1cccs1`, the inhibition is reported as -0.47%.
`N=C1c2ccccc2-c2ccccc21` was tested, and the inhibition was 0.22%.
With `Cc1c(C)n2c(SCC(=O)N3CCCC3)nnc2[nH]c1=O` the inhibition was -0.57%.
`CC(=O)Nc1ccc2nc(NC(=O)CS(=O)(=O)c3ccc(F)cc3)sc2c1` showed an inhibition of 1.73%.
Work on `CC(C)C[C@H]1CN([C@@H](Cc2ccccc2)CN2CCC[C@@H]2CN2C(=O)C(=O)NC[C@@H]2Cc2ccc(O)cc2)C(=O)C(=O)N1CCc1ccccc1` yielded an inhibition of -0.32%.
`COc1ccc(-c2ccc3c(n2)CCCN3S(=O)(=O)c2ccc(C)cc2)cc1` gave an inhibition of 1.35%.
Work on `NC(=O)c1ccc(-c2csnn2)cc1` yielded an inhibition of 1.41%.
`CCOC(=O)c1ccc(NNC(C)=O)c([N+](=O)[O-])c1` was tested, and the inhibition was -0.39%.
`O=C(c1ccc(Cn2cc([N+](=O)[O-])cn2)o1)N1CCCC1` was tested, and the inhibition was 0.09%.
`CCCOC(=O)c1cc2ccccc2oc1=O` was tested, and the inhibition was 13% (active).
For `O=C(O)c1ccc(N/N=C/c2ccc3ncccc3c2)cc1`, the inhibition was 5.15% (active).
`CC1(C)CC(=O)C/C(=N\NC(=O)c2cccs2)C1` was tested, and the inhibition was 0.04%.
Work on `O=S(=O)(c1cccs1)N1CCCc2nc(-c3ccc(Br)cc3)ccc21` yielded an inhibition of 0.56%.
`O=C(O)c1ccccc1NC(=S)NC(NC(=O)c1ccccc1[N+](=O)[O-])C(Cl)(Cl)Cl` (stereo not drawn) gave an inhibition of 0.38%.
Work on `CCN1C(=O)N[C@@H]2C[C@H](C(=O)N3CCCC3)[C@H](C)[C@H](c3ccccc3)C[C@@H]21` yielded an inhibition of -0.32%.
`Cc1nc(NC(=O)C(C)(C)C)sc1[N+](=O)[O-]` showed an inhibition of 0.16%.
In the case of `CCOC(=O)C(=Cc1ccccc1)C(=O)c1ccccc1`, the inhibition is reported as 0.49%.
Work on `C=CC[C@]12C[C@@]3(O[C@H](c4ccc(C(F)(F)F)cc4)N=C3C[C@H](c3ccc(OC)cc3)[C@H]1C)N(C1CCN(Cc3ccccc3)CC1)C2=O` yielded an inhibition of 0.32%.
For `CCOC(=O)/C=C/c1ccccc1O`, the inhibition was 1.24%.
With `O=C(NC(Cc1ccccc1)C(=O)O)/C(=C\c1ccccc1)NC(=O)c1ccco1` (stereo not drawn) the inhibition was -0.85%.
`Cc1ccc(NC(=O)CC2S/C(=N/N=C3\CCCc4ccccc43)NC2=O)cc1` (stereo not drawn) was tested, and the inhibition was -0.26%.
With `COC(=O)[C@]12C[C@H](CC(=O)NCc3ccc(OC)c(OC)c3)C(=O)N(Cc3ccccc3)C1=C[C@H](C(C)C)O[C@@H]2C1CC1` the inhibition was 0.87%.
Work on `C[C@@H]1CN([C@H](C)CO)C(=O)CCCn2cc(nn2)CO[C@H]1CN(C)C(=O)Nc1ccc(N2CCCCC2)cc1` yielded an inhibition of 0.88%.
`C=CCN=C1NC(c2ccccc2)C(C(=O)OC)=C(C)N1Cc1ccc(C(F)(F)F)cc1` (stereo not drawn) gave an inhibition of -1.03%.
With `Oc1c(C(c2ccco2)N2CCC3(CC2)OCCO3)sc2ncnn12` (stereo not drawn) the inhibition was 1.08%.
`CNC[C@H](CC1CCCCC1)NC[C@H](NCCC1CCCC1)[C@H](C)O` showed an inhibition of 0.32%.
In the case of `CCOC(=O)N1CCN(C(=O)CSc2nc(C)nc3c2c(=O)n(C)c(=O)n3C)CC1`, the inhibition is reported as -1.46%.
Work on `CCOC(=O)c1c(NC(=S)NC(=O)/C=C/c2cccs2)sc(C)c1C` yielded an inhibition of -0.71%.
For `CC(C(=O)Nc1ccccc1-c1ccccc1)N1CCOCC1` (stereo not drawn), the inhibition was 0.29%.
For `COc1ccccc1C(=O)N/C(=C/c1ccc2c(c1)OCO2)C(=O)Nc1cccc(C(=O)O)c1`, the inhibition was 5.04% (active).
`COc1ccccc1CCn1cnc(-c2ccccc2)c1C(C)C` gave an inhibition of 0%.
In the case of `Cc1nc2ccccc2n1C(=O)N1CCOCC1`, the inhibition is reported as -0.3%.
Work on `Nc1nc2c(ncn2[C@@H]2O[C@H](C(=O)N[C@H](Cc3ccccc3)C(=O)NCC3CCCCC3)[C@@H](O)[C@H]2O)c(=O)[nH]1` yielded an inhibition of 0.66%.
`CSc1nnc(SCc2nc3sc(C(=O)O)c(C)c3c(=O)[nH]2)s1` gave an inhibition of 0%.
`CC(C)Oc1c(Br)cc(Br)cc1/C=N/NC(N)=S` was tested, and the inhibition was 6.79% (active).
`CCCCC1S/C(=N/N=C/c2cccs2)NC1=O` (stereo not drawn) was tested, and the inhibition was 0.75%.
`COC(=O)Cn1cnc2scc(-c3ccc(C)c(C)c3)c2c1=O` was tested, and the inhibition was 4.6% (active).
For `CC[C@H](C)[C@H]1CNC(=O)C(=O)N1CC1CCN(CCc2ccc(OC)c(OC)c2)CC1`, the inhibition was -0.53%.
Work on `CCCCNc1cccc2c1S(=O)(=O)N[C@@H](C)CO2` yielded an inhibition of 0.33%.
`O=C(O)CC1S/C(=N\N=C/c2ccccc2O)N(c2ccc(O)cc2)C1=O` (stereo not drawn) was tested, and the inhibition was 4.57% (active).
`COc1ccccc1-c1ccc([C@@H]2C[C@H]3[C@H](CON3C)CN2S(=O)(=O)c2cc(Cl)cc(Cl)c2)cc1` showed an inhibition of -0.24%.
With `Cc1ccc(CC2(C)C(=O)Nc3ccc(OC(F)(F)F)cc32)cc1` (stereo not drawn) the inhibition was 9.02% (active).
`C=CCOCCN(C)C1=NS(=O)(=O)c2ccccc21` gave an inhibition of 0.32%.
`Cc1cc(C)cc(OCC(=O)NNC(=O)c2cc3ccccc3oc2=O)c1` gave an inhibition of 0.25%.
In the case of `COC(=O)C1=C(C)N(Cc2ccccc2C(F)(F)F)C(=NCc2ccc(C(F)(F)F)cc2)NC1c1ccc(F)cc1` (stereo not drawn), the inhibition is reported as -2.62%.
In the case of `Cc1ccc(-c2ccc(/C=C(\C#N)C(N)=S)o2)c([N+](=O)[O-])c1`, the inhibition is reported as 10.9% (active).
`CCCc1nc(SCC(=O)N2CCCC2)c2c(=O)n(C)c(=O)n(C)c2n1` was tested, and the inhibition was 5.22% (active).
Molecule `CN(CCO)c1ccc(/C=N/Nc2nncc3ccccc23)cc1` has an inhibition of 2.64%.
`CC(C(=O)NC1CCCC1)N1CCN(S(=O)(=O)c2ccccc2Cl)CC1` (stereo not drawn) was tested, and the inhibition was -0.92%.
For `CC(=O)c1ccc(N2CCN(CC(=O)Nc3ccccc3N3CCOCC3)CC2)cc1`, the inhibition was 4.88% (active).
In the case of `CN1C(=O)CN2CCc3ccccc3C2c2cc(Cl)ccc21` (stereo not drawn), the inhibition is reported as 1.04%.
For `CCOC(=O)c1c(C)[nH]c(C)c1C(=O)CSc1nc(N)cc(N)n1`, the inhibition was 0.97%.
Molecule `CCN(CC)CC1(O)CCN(C(=O)c2ccc(Cl)c(Cl)c2)CC1` has an inhibition of -0.14%.
With `NC(=S)N/N=C/c1ccc([N+](=O)[O-])cc1` the inhibition was 5.41% (active).
`COC(=O)c1c(-c2ccc(OC)cc2)c2c(c3c4ccccc4n(S(=O)(=O)c4ccc(C)cc4)c13)C(=O)N(C)C2` gave an inhibition of 1.59%.
`COC(=O)C1=C(C(=O)OC)C2C=C(C(C)C)C1C(=O)C2(C)O` (stereo not drawn) showed an inhibition of 0.16%.
In the case of `OC(CCl)CCl`, the inhibition is reported as -0.37%.
Work on `Cc1ccccc1N/N=C/c1ccc(N2CCOCC2)cc1` yielded an inhibition of 1.63%.
`Cc1cc(C)c2cc(C#N)c(N3CCNCC3)nc2c1` was tested, and the inhibition was 0.05%.
`CC(C)CNc1cccc2c1S(=O)(=O)N[C@H](C)CO2` showed an inhibition of 0.24%.
`CCc1nnc(NC(=O)/C=C/c2ccc(C)o2)s1` was tested, and the inhibition was 5.52% (active).
In the case of `O=S1(=O)N=C(N(CCO)/N=C/c2ccccc2F)c2ccccc21`, the inhibition is reported as 5.01% (active).
Molecule `Cc1cc(NCCc2c[nH]c3ccccc23)ccc1Oc1cccnc1` has an inhibition of -0.9%.
With `CN1C(=O)C(CC(=O)Nc2ccccc2)S/C1=N/c1nccs1` (stereo not drawn) the inhibition was 1.53%.
`O=C(NCc1ccccc1)[C@@H]1CCCN1C(=O)[C@H]1CCCN1C(=O)c1cccc(Cl)c1` showed an inhibition of -0.24%.
`Cc1c(C(=O)OCC(=O)N2CCCC2=O)oc2ccccc12` showed an inhibition of -1.01%.
With `Nc1[nH]c(C(=O)c2ccccc2)c(-c2ccc(Cl)cc2Cl)c1C(=O)c1ccccc1` the inhibition was -0.16%.
`CN1C(=O)C(Br)(Br)CC1c1cccnc1` (stereo not drawn) showed an inhibition of 1.57%.
Molecule `O=C(Nc1ccccc1N1CCOCC1)c1ccncc1` has an inhibition of 1.2%.
In the case of `O=C(/C=C/c1ccco1)NC(=S)N1CCCCC1`, the inhibition is reported as 2.5%.
For `Cc1ccc(C)c(N2C(=O)CS/C2=N\NC(=O)c2ccccc2Cl)c1`, the inhibition was 0.65%.
Work on `COc1ccc(C(=O)Nc2c(N)nc(SCC(=O)N3CCC(C)CC3)[nH]c2=O)cc1OC` yielded an inhibition of -1.43%.
`O=C(NN=Cc1ccco1)C(=O)Nc1ccc(Cl)c([N+](=O)[O-])c1` gave an inhibition of -0.74%.
`CC(C)CC(CC(C)C)=NNC(=O)c1ccc(CSc2nncn2C)cc1` gave an inhibition of -0.77%.
Molecule `Cc1ccc(S(=O)(=O)Oc2ccc(/C=N/NC(=O)c3c(Cl)cnn3C)cc2)cc1` has an inhibition of 0.98%.
For `Cc1ccc(N2C(=O)CN=C2Nc2nc(C)cc(C)n2)cc1`, the inhibition was 6.56% (active).
`COC(=O)C1=C(C)N(Cc2ccccc2C(F)(F)F)C(=NCc2ccc(OC)cc2)NC1c1cccc(C(F)(F)F)c1` (stereo not drawn) showed an inhibition of -3.43%.
Work on `Cc1cc(NCc2ccco2)n2c(nc3ccccc32)c1C#N` yielded an inhibition of -0.85%.
`O=C(CSc1nnc(-c2cccnc2)n1Cc1ccco1)c1ccc(Cl)c(Cl)c1` was tested, and the inhibition was -1.02%.
`COc1ccc(-n2nnnc2SCC(=O)c2ccc(OC)c(OC)c2)cc1` gave an inhibition of 1.76%.
`CCc1n[nH]c(=S)n1/N=C/c1c[nH]c2ccc(Br)cc12` gave an inhibition of 0.05%.
In the case of `CC(C)OCCCNC(=S)N1CCC(C(=O)c2ccc3c(c2)OCCO3)CC1`, the inhibition is reported as -0.4%.
With `CC(C)[C@@H](C)/C=C/[C@@H](C)[C@H]1CC[C@@H]2[C@]1(C)CCC1[C@]23C=C[C@]2(C[C@@H](O)CC[C@]12C)N(c1ccc([N+](=O)[O-])cn1)O3` (stereo partly drawn) the inhibition was -1.75%.
